Laboratory results reported in PubChem BioAssay (EPA / NIEHS).
Activity calls are given as the source filed them. How the source made its calls: active means hit-call score of the fitted dose curve at least 0.9, where 1 is the maximum; inactive means score below 0.9.

What was measured:
[1] = ATG_NFI_CIS: Attagene CIS-FACTORIAL HepG2 Assay for human Nuclear Factor I (NFI) (AID 2282989); conditions: HepG2 cis-regulatory reporter, NFI response element transcription; actives raise or lower the signal
Procedure, shortened: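 Multiplexed cis-reporter system in human HepG2 cells reports native TF activity as reporter mRNA induction 24 h post-dose. Fragments labelled with 6-FAM, HpaI-digested and resolved by capillary electrophoresis; activity fitted both directions versus DMSO.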

[2] = target: Myc proto-oncogene protein (Homo sapiens) (UniProt P01106); assay: ATG_Myc_CIS: Attagene CIS-FACTORIAL HepG2 Assay for human Myelocytomatosis (Myc) Proto-Oncogene Transcription Factor (AID 2282990); conditions: HepG2, Attagene cis-reporter transcription factor activity; actives raise or lower the signal
Procedure, shortened: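 Cells of the HepG2 human liver line bear multiple cis-driven reporter transcription units. Reporter mRNA after 24 h exposure is reverse-transcribed, amplified, labelled and resolved by capillary electrophoresis, with gain- or loss-of-signal fitting relative to DMSO.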

[3] = ATG_NF_kB_CIS: Attagene CIS-FACTORIAL HepG2 Assay for human Nuclear Factor Kappa B (NF-kB) (AID 2282991); conditions: HepG2 Attagene cis-factorial NF-kB reporter mRNA; actives raise or lower the signal
Procedure, shortened: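 DMSO served as negative control and baseline for bidirectional curve fitting. Transiently transfected HepG2 cells were dosed for 24 h, then reporter transcripts were measured by RT-PCR with capillary electrophoresis detection.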

[4] = ATG_Oct_MLP_CIS: Attagene CIS-FACTORIAL HepG2 Assay for human Octamer-Binding Transcription Factor (Oct) (AID 2282993); conditions: HepG2 Attagene cis-factorial Oct reporter, mRNA; actives raise or lower the signal
Procedure, shortened: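 After 24 h compound exposure, transfected HepG2 cells were lysed for total RNA; reporter-specific cDNA was PCR-amplified, fluorescently labelled and sized by capillary electrophoresis. Bidirectional curve fitting used DMSO as baseline.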

[5] = ATG_NRF2_ARE_CIS: Attagene CIS-FACTORIAL HepG2 Assay for human Nuclear Factor Erythroid 2 Related Factor 2 (NFR2) response to Antioxidant Response Elements (ARE) (AID 2282992); conditions: HepG2 Attagene ARE/NRF2 reporter, transcription factor activity; actives raise or lower the signal;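 on AC50: reporter mRNA level measured by RT-PCR and capillary electrophoresis fluorescence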
Procedure, shortened: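 HepG2 cells transiently transfected with multiplexed cis-regulated reporter transcription units measure endogenous transcription factor activity. Reporter mRNA at 24 h is quantified by RT-PCR, fluorescent labelling and capillary electrophoresis, with bidirectional fitting relative to DMSO.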

[6] = target: Cellular tumor antigen p53 (Homo sapiens) (UniProt P04637); assay: ATG_p53_CIS: Attagene CIS-FACTORIAL HepG2 Assay for human p53 Transcription Factor (AID 2282994); conditions: HepG2 p53 cis-element reporter, Attagene mRNA; actives raise or lower the signal
Procedure, shortened: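 HepG2 cells transiently transfected with multiplexed cis-regulated reporter transcription units read endogenous TF activity. After 24 h compound exposure, reporter mRNA was quantified by RT-PCR, fluorescent labelling, HpaI digestion and capillary electrophoresis; bidirectional fits versus DMSO baseline.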

[7] = BSK_3C_TissueFactor: BioMAP Diversity Plus: 3C Assay for Tissue Factor Biomarker Activity (AID 2282997); conditions: BioMAP 3C HUVEC, tissue factor biomarker readout; actives raise or lower the signal
Procedure, shortened: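 Human vascular primary cells (umbilical vein endothelium) received test chemical; Tissue Factor was determined by ELISA at 24 h, and both gain and loss of signal versus DMSO were fitted.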

[8] = BSK_3C_uPAR: BioMAP Diversity Plus: 3C Assay for Urokinase-type plasminogen activator receptor (uPAR) Biomarker Activity (AID 2282998); conditions: BioMAP 3C HUVEC, uPAR biomarker ELISA; actives raise or lower the signal
Procedure, shortened: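 Values derive from bidirectional curve fitting relative to DMSO, which served as baseline of activity. uPAR was measured by ELISA in human umbilical vein endothelial primary cultures 24 h after compound addition.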

[9] = BSK_3C_VCAM1: BioMAP Diversity Plus: 3C Assay for Vascular cell adhesion molecule 1 (VCAM1) Biomarker Activity (AID 2282999); conditions: BioMAP 3C HUVEC, VCAM1 ELISA, cytokine-stimulated; actives raise or lower the signal
Procedure, shortened: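 Endothelial cells from human umbilical vein are treated with test chemical. At 24 h, VCAM-1 is measured by ELISA, and responses in either direction are fitted relative to DMSO.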

[10] = BSK_4H_Eotaxin3: BioMAP Diversity Plus: 4H Assay for Eotaxin 3 Biomarker Activity (AID 2283000); conditions: primary human endothelial cells (HUVEC); actives raise or lower the signal
Procedure, shortened: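 Readout is Eotaxin-3 (CCL26) level by ELISA in primary human umbilical vein endothelial cells harvested 24 h after chemical exposure; activity fitted in both directions against DMSO control.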

Measured: AC50

Myc proto-oncogene protein (Homo sapiens), sequence (P01106 whole entry, looked up): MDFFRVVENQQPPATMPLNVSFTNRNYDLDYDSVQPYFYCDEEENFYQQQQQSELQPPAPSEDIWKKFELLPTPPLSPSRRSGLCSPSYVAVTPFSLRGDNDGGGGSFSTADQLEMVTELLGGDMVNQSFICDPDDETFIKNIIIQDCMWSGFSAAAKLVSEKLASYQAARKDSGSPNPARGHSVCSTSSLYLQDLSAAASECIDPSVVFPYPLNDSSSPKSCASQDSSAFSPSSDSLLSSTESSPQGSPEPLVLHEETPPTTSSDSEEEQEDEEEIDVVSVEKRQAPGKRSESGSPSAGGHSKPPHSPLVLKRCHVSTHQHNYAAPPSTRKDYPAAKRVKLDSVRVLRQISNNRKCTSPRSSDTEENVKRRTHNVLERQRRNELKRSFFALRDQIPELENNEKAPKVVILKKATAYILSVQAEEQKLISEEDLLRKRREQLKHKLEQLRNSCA
Cellular tumor antigen p53 (Homo sapiens), sequence (P04637 whole entry, looked up): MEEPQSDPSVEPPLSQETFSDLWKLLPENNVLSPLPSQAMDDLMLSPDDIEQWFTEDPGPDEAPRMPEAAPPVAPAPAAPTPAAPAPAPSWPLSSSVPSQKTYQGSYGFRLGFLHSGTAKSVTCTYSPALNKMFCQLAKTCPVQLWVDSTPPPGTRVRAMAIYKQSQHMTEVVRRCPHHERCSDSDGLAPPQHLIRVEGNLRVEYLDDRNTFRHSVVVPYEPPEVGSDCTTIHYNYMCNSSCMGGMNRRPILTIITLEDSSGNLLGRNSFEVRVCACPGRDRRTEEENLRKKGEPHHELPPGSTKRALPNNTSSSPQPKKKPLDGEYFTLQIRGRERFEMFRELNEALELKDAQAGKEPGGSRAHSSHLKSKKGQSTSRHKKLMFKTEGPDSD

CCCc1ccc(OC)cc1
inactive: [1] | [2] | [3] | [4]

CC(C)(C)c1ccc(-c2ccc(C(C)(C)C)cc2)cc1
inactive: [1] | [2] | [5] | [4]

Cc1oncc1C(=O)Nc1ccc(C(F)(F)F)cc1
inactive: [1] | [2] | [3] | [4] | [6]

O=c1c2ccccc2oc2ccccc12
active: [5] 26.9 µM | [7] 3.97 µM
not listed: [6]
inactive: all other assays above

C=CC(=O)OCC(Br)CBr (stereo not drawn)
inactive: [2] | [4]
active: [1] 163 µM | [3] 56.6 µM | [5] 24.8 µM | [6] 165 µM | [7] 20 µM | [8] 34.2 µM | [9] 18.4 µM | [10] 20 µM

CCCCC/C=C\C/C=C\CCCCCCCC(=O)OC
active: [3] 37 µM | [5] 32.5 µM | [6] 180 µM | [7] 20 µM | [8] 33.7 µM | [9] 30 µM | [10] 34 µM
inactive: [1] | [2] | [4]

CC(C)c1ccc2c(c1)CC[C@H]1[C@](C)(CN)CCC[C@]21C
inactive: [1] | [2] | [6]
active: [3] 5.84 µM | [4] 5.89 µM

O=C(Cl)c1cc(C(=O)Cl)cc(C(=O)Cl)c1
active: [5] 158 µM | [7] 12.2 µM | [8] 10.2 µM | [9] 12.7 µM | [10] 25.8 µM
inactive: [1] | [2] | [3] | [4] | [6]

S=C(NC1CCCCC1)NC1CCCCC1
not listed: [5] | [6]
inactive: all other assays above

CCOC(=O)c1ccc(N(C)C)cc1
inactive: [1] | [2] | [5] | [4]

COCc1c(C(C)C)nc(C(C)C)c(/C=C/[C@@H](O)C[C@@H](O)CC(=O)O)c1-c1ccc(F)cc1
active: [7] 5.66 µM | [8] 0.0342 µM | [10] 0.0266 µM
not listed: [5]
inactive: all other assays above

CC(C)(c1cc(Br)c(OCCO)c(Br)c1)c1cc(Br)c(OCCO)c(Br)c1
active: [1] 45.1 µM | [5] 18.6 µM | [4] 17.7 µM | [6] 7 µM | [7] 16.2 µM | [8] 16.2 µM | [9] 27.3 µM | [10] 8.31 µM
inactive: [2] | [3]

C=CC=CC=CCCCCC
active: [5] 20 µM
inactive: all other assays above

CC(=O)c1ccc[nH]1
inactive: [1] | [2] | [3] | [4] | [6]

COc1cc(C)ccc1C(C)C
inactive: [1] | [2] | [3] | [4] | [6]

C=CCOc1c(Br)cc(Br)cc1Br
active: [7] 13.7 µM | [8] 5.76 µM | [9] 24.3 µM | [10] 29.3 µM
inactive: all other assays above

Nc1ccc2cc3ccccc3cc2c1
active: [5] 47 µM
inactive: [1] | [2] | [4]

O=S(=O)(Oc1ccc(Cl)cc1Cl)c1ccccc1
inactive: [1] | [2] | [3] | [4]

O=C1CCCCCCCCCCC(=O)OCCO1
inactive: [1] | [2] | [3] | [4] | [6]

CCN(CCO)c1cccc(C)c1
inactive: [1] | [2] | [3] | [4] | [6]

CO[Si](OC)(OC)c1ccccc1
inactive: all assays above

CC(C)(C)C(=O)CCc1ccc(Cl)cc1
inactive: [1] | [2] | [5] | [4]

CCCCC(CC)COC(=O)c1ccccc1O (stereo not drawn)
active: [7] 1.8 µM | [8] 17.9 µM | [10] 15.2 µM
not listed: [5]
inactive: all other assays above

CCc1c(C(=O)O)c(=O)cnn1-c1ccc(Cl)cc1
inactive: [1] | [2] | [3] | [4] | [6]

CCCCCCCCc1ccc(Nc2ccc(CCCCCCCC)cc2)cc1
inactive: all assays above

C=C(C)C(=O)OCCO
inactive: [1] | [2] | [5] | [4]

O=C1C(N(CO)C(=O)NCO)N(CO)C(=O)N1CO (stereo not drawn)
inactive: [1] | [2] | [5] | [4] | [6]
